An excerpt weighted towards active compounds, which were near 9% of everything screened.
BAZ2B inh = inhibitors of human BAZ2B bromodomain. AlphaScreen BAZ2B-H3K14Ac peptide displacement. Q9UIF8. 360,000 compounds, 4.4% hits. Potency, µM (highest dose often 114 µM), without a hit: at the top dose activity change, negative = inhibition, actives largely listed as inhibitors; also: % is scaled to controls: 0 for no effect and ±100 for the full control effect; nearly all actives have a fitted effect of over 60% in size
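BAZ2B 50 nM plus b-H3(5-23)K14Ac 50 nM, PBS pH 7.4/0.01% Tween-20, 30 min RT; compound added (max 110 uM), 30 min RT; streptavidin donor/Ni-chelate acceptor beads 10 ug/mL final, 20 min dark; AlphaScreen read.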
JMJD2A Tudor = inhibitors of human JMJD2A Tudor domain | O75164 | AlphaScreen JMJD2A-Tudor / H3K4me3 peptide binding | Potency, µM (top dose mostly 114 µM), for the others: at the top dose activity change, negative = inhibition, usual class: inhibitors | 390,000 compounds, 4.4% hits; also: % is scaled to controls: 0 for no effect and ±100 for the full control effect; nearly all actives have a fitted effect of over 50% in size
G9a block = G9a (human) methyltransferase inhibition | Q96KQ7 | G9a H3K9 monomethylation, AlphaScreen, 2 h | 350,000 compounds, 8.8% hits | AID 504332 | Potency, µM (series often up to 102 µM), for the others: at the highest dose activity, negative = inhibition, hits mostly inhibitors; also: % is scaled to controls: 0 for no effect and ±100 for the full control effect; nearly all actives have a fitted effect of over 75% in size
Target sequence (Q96KQ7 913-1193 limits assumed): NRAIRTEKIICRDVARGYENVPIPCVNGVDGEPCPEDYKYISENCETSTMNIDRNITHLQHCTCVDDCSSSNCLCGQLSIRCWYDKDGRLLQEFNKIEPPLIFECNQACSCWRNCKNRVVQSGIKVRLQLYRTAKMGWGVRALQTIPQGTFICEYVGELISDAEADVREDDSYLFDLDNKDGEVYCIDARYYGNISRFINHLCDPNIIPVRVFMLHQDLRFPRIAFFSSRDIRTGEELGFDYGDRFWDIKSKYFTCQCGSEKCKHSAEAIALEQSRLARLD
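G9a (20 nM) was preincubated 15 min with compound, then reacted 2 h at room temperature with 500 nM biotin-H3K9 peptide and 20 µM SAM. Monomethyl-H3K9 detected by AlphaScreen using anti-H3K9me1 antibody.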
HP1b binding inh = blocks HP1-beta chromodomain binding to methylated histone tails. P83916. AlphaScreen HP1-beta / biotin-H3K9me3 peptide binding. Potency, µM (doses to about 114 µM), for inactives: top-dose activity change, negative = inhibition, usual class: inhibitors. 390,000 compounds, 0.56% hits. AID 540317; also: nearly all actives have a fitted effect of over 70% in size
Target sequence (P83916 whole entry, looked up): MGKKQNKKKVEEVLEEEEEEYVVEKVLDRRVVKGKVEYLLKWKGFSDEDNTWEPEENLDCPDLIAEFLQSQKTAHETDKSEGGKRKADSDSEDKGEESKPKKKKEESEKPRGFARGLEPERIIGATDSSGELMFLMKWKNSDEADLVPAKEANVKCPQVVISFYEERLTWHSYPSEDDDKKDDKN
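Compound inhibition of the preformed complex between 50 nM HP1-beta and 50 nM biotinylated H3K9me3 peptide was read by AlphaScreen. Buffer was PBS pH 7.4 with 0.01% Tween-20. Incubations ran 30 min at room temperature, with 10 ug/mL donor/acceptor beads.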
ALOX12 inh = inhibitors of human 12S-lipoxygenase ALOX12; P18054; purified 12hLO, xylenol orange hydroperoxide absorbance; Potency, µM (highest dose often 108 µM), inactives show at the top dose activity change, negative = inhibition, hits mostly inhibitors; 580,000 compounds, 1.1% hits; also: % is scaled to controls: 0 for no effect and ±100 for the full control effect
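Purified human 12hLO (150 nM final) in 25 mM Hepes, 0.01% Triton X-100, pH 7.0 was preincubated 15 min at room temperature with compound. Then 40 uM arachidonic acid was added, 30 min. Hydroperoxide was read by Fe-XO absorbance ratio 573/405 nm.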
PLK1 PBD inh = inhibitors of human PLK1 polo-box domain binding; Plk1 PBD binding of FITC phosphopeptide, fluorescence polarization; Potency, µM, inactives show max response, negative = inhibition, most hits filed as inhibitors; 360,000 compounds, 2.8% hits; also: series mostly up to about 57 µM; % is scaled to controls: 0 for no effect and ±100 for the full control effect; nearly all actives have a fitted effect of over 65% in size
An asterisk follows results filed as active; [ ] = remark or other dose. Calls follow the shape of the dose curve; as a rule, active = well fitted curve in the direction sought with a large enough effect; inconclusive = small, poorly fitted or top-dose-only effect, or another doubt; inactive = no such curve, though single readings can be large; an effect the other way counts as inactive or inconclusive. Potency is read from the fitted curve at half-maximal effect.

What do the screens show for `COc1cc(C(c2c(C)[nH][nH]c2=O)c2c(C)[nH][nH]c2=O)ccc1OS(=O)(=O)c1ccccc1`?
BAZ2B inh: -26%; JMJD2A Tudor: -32%; G9a block: 22µM*; HP1b binding inh: 10%; ALOX12 inh: 13%; PLK1 PBD inh: -1%

What do the screens show for `CCOC(=O)/C(C#N)=C/c1c(Oc2cc(C)cc(C)c2)nc2ccccn2c1=O`?
BAZ2B inh: 0%; JMJD2A Tudor: -3%; G9a block: -42%[59 µM]; HP1b binding inh: 29%; ALOX12 inh: 5%; PLK1 PBD inh: -6%

What do the screens show for `Cc1cccc(-n2c(O)c(C=Nc3ccccc3)c3ccccc3c2=O)n1`?
BAZ2B inh: -30%; JMJD2A Tudor: 11µM*; G9a block: inconclusive; HP1b binding inh: inconclusive; ALOX12 inh: inconclusive; PLK1 PBD inh: 24µM*

How did COc1ccc(-n2c(Cc3cccn3C)nnc2SCC(=O)Nc2cc(Cl)ccc2OC)cc1 do in these assays?
BAZ2B inh: inconclusive; JMJD2A Tudor: inconclusive; G9a block: 40µM*; HP1b binding inh: -23%; ALOX12 inh: 390%; PLK1 PBD inh: -4%

Results for CC(=O)c1sc2nc(CSc3nnnn3-c3ccccc3)[nH]c(=O)c2c1C ?
BAZ2B inh: inconclusive; JMJD2A Tudor: -31%; G9a block: 56µM*; HP1b binding inh: 10%; ALOX12 inh: -28%; PLK1 PBD inh: inconclusive

What do the screens show for `O=C(Nc1ccnn1C1CCN(Cc2ccc(OC3CCCC3)cc2)CC1)C1CC1`?
ALOX12 inh: 8.9µM*

What do the screens show for `CCOC(=O)c1c(-c2ccc(OC)cc2)csc1NC(=O)CNCc1ccco1`?
BAZ2B inh: -44%; JMJD2A Tudor: inconclusive; G9a block: -49%; HP1b binding inh: -1%; ALOX12 inh: 1%; PLK1 PBD inh: -8%

Results for O=C(CN1CCN(C(=O)c2ccco2)CC1)N1CCc2[nH]c3ccccc3c2C1 ?
BAZ2B inh: -24%; JMJD2A Tudor: -15%; G9a block: 22µM*; HP1b binding inh: 26%; PLK1 PBD inh: -26%

How did CC(=O)Nc1ccc(C)c(NC(=S)Nc2ccc(F)cc2)c1 do in these assays?
BAZ2B inh: -7%; JMJD2A Tudor: 6%; HP1b binding inh: 49%; ALOX12 inh: inconclusive; PLK1 PBD inh: -2%

What do the screens show for `O=C(NCc1cc([N+](=O)[O-])ccc1O)c1cc(-c2ccncc2)nc2ccccc12`?
BAZ2B inh: inconclusive; JMJD2A Tudor: -14%; G9a block: inconclusive; HP1b binding inh: 15%; ALOX12 inh: 69%; PLK1 PBD inh: 0%

How did C#CCOCCOCCOCCNc1nc(N2CCN(C(=O)Cn3cc(CCCN=C(N)N)nn3)CC2)nc(N2CCN(C(=O)[C@H](C)n3cc(CCCN=C(N)N)nn3)CC2)n1 do in these assays?
BAZ2B inh: inconclusive; JMJD2A Tudor: -23%; G9a block: 56µM*; HP1b binding inh: 27%; ALOX12 inh: inconclusive; PLK1 PBD inh: -3%

Results for Cc1cccc(-n2c(=O)c(C#N)cc3c(=O)n4ccccc4nc32)c1 ?
BAZ2B inh: 7%; JMJD2A Tudor: -26%; G9a block: -7%; HP1b binding inh: 41%; ALOX12 inh: 0%; PLK1 PBD inh: -5%

Results for COCC(=O)N[C@@H]1C[C@H](Cn2cc(CN3CCS(=O)(=O)CC3)nn2)[C@@H](O)[C@H]1O ?
ALOX12 inh: 68%

How did COc1cccc2c(=O)c(C(=O)O)c[nH]c12 do in these assays?
BAZ2B inh: inconclusive; JMJD2A Tudor: 79µM*; G9a block: 22µM*; HP1b binding inh: 34%; ALOX12 inh: -16%; PLK1 PBD inh: -4%

Results for OC(COc1ccc2cc(Br)ccc2c1)CN1CCN(c2ccccn2)CC1 (stereo not drawn) ?
BAZ2B inh: -8%; JMJD2A Tudor: 2%; G9a block: -19%[12.7 µM]; HP1b binding inh: 20%; ALOX12 inh: 42%[57.4 µM]; PLK1 PBD inh: 1%

What do the screens show for `COC(=O)c1ccccc1NC1c2ccccc2C(=O)N1Cc1ccccc1Cl` (stereo not drawn)?
ALOX12 inh: -3%

What do the screens show for `O=C(CC1Sc2ccccc2NC1=O)NNc1cccc(Cl)c1Cl` (stereo not drawn)?
JMJD2A Tudor: -10%; HP1b binding inh: 23%; ALOX12 inh: inconclusive; PLK1 PBD inh: -3%

Bioassay records from PubChem BioAssay.
